# Assay outcomes as filed in PubChem.
# Pol eta inh-1 = blocks human DNA polymerase eta activity; 1.2% of 390,000 active; Potency, µM (titrated, usually from 114 µM), most hits filed as inhibitors; Q9Y253; recombinant Pol eta, fluorescent DNA replication assay
#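 Pol eta (10 nM) was preincubated with compounds for 15 min at room temperature, after which fluorescent replication substrate (50 nM final) was added to start the reaction. Fluorescence was read kinetically at 0 and 10 min.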
# POLI inh = DNA polymerase iota (human) inhibition; Pol iota fluorescent replication assay, 10 min; Potency, µM (top dose mostly 115 µM), most hits filed as inhibitors; 1% of 390,000 active; AID 588590
#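 Fluorescent replication assay read twice, at 0 min and 10 min after adding 50 nM (final) substrate. Enzyme (10 nM) and compounds were first incubated 15 min at room temperature; enzyme-free buffer wells were negative controls.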
# POLB inh = inhibitors of human DNA polymerase beta | 1.3% of 340,000 active | Potency, µM (doses to about 114 µM), most hits filed as inhibitors | Pol beta primer extension/strand displacement, fluorescence kinetic
#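 Pol beta (10 nM) and compounds were preincubated 15 min at room temperature, then 50 nM substrate (final) started primer extension/strand displacement. Reads were taken at 0 and 10 min; concentration-response data were fitted to a four-parameter Hill equation.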
# Pol kappa inh-1 = DNA polymerase kappa (human) inhibition | purified Pol kappa, fluorescent DNA synthesis assay, 10 min | Potency, µM (series often up to 107 µM), most hits filed as inhibitors | 0.53% of 400,000 active | AID 588579
#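 50 nM final substrate added after 15 min RT preincubation of 10 nM Pol kappa with compound; fluorescence read at 0 and 10 min.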
# WRN helicase inh-1 = blocks human WRN helicase; WRN helicase unwinding, fluorescent forked duplex, kinetic; Q14191; 0.46% of 360,000 active; Potency, µM (doses to about 114 µM), most hits filed as inhibitors; further: nearly all actives have a fitted effect of over 55% in size
#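 Kinetic fluorescence helicase assay: unwinding of a quenched forked DNA duplex (100 nM final) with 2 mM ATP final raises red fluorescence (525/598 nm). Compounds sat 15 min at room temperature with 20 nM WRN beforehand.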
# FEN1 inh-1 = blocks human flap endonuclease 1; Potency, µM (highest dose often 114 µM), hits mostly inhibitors; Recombinant FEN1 flap cleavage, fluorescence, 15 min; 0.35% of 390,000 active; further: nearly all actives have a fitted effect of over 65% in size
#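 Quantitative HTS format: each compound was titrated, incubated with 10 nM nuclease for 15 min at room temperature, then challenged with flap substrate at 50 nM final. Signal change over 15 min gave concentration–effect curves.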
# PGK validate = TbPGK inhibition, hit validation; shares compounds with Pol kappa inh-1; TbPGK coupled GAPDH assay, Kinase-Glo luminescence; Potency, µM (highest dose often 57.5 µM), usual class: inhibitors; 79% of 500 active; further: nearly all actives have a fitted effect of over 65% in size
# Target sequence (P07378 whole entry, looked up): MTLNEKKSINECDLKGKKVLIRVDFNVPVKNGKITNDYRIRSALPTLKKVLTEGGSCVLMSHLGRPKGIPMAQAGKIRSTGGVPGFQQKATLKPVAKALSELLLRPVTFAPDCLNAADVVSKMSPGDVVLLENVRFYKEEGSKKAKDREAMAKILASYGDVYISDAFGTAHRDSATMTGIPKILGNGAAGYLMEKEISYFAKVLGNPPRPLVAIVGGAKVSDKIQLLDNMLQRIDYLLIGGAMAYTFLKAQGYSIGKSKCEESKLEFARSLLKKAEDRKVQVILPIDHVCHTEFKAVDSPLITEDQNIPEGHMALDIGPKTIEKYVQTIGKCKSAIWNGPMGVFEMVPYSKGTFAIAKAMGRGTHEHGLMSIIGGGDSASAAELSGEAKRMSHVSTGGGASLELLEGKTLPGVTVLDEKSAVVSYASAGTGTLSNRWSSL
# POLI cherry-pick = Inhibitors of human DNA polymerase iota, confirmation. shares compounds with Pol kappa inh-1. Pol iota primer extension, TAMRA/BHQ fluorescence. Potency, µM, most hits filed as inhibitors. 77% of 1,500 active. AID 720496
# Pol kappa inh-2 = confirmation of human DNA polymerase kappa inhibitors; shares compounds with Pol eta inh-1; purified Pol-kappa, fluorescent strand-displacement substrate; Potency, µM, most hits filed as inhibitors; 76% of 920 active; AID 720501
# Pol eta inh-2 = confirmation of human DNA polymerase eta inhibitors; shares compounds with Pol eta inh-1; Pol eta primer extension, TAMRA/BHQ fluorescence, 10 min; Potency, µM, usual class: inhibitors; 64% of 2,600 active; AID 720502
# FEN1 inh-2 = FEN1 inhibition, cherry-pick retest; FEN1 flap cleavage, TAMRA/BHQ2 fluorogenic DNA substrate; Potency, µM, actives largely listed as inhibitors; 79% of 880 active; shares compounds with FEN1 inh-1; AID 720498; further: nearly all actives have a fitted effect of over 60% in size
# WRN helicase inh-2 = WRN helicase inhibition, cherry-pick retest; shares compounds with WRN helicase inh-1; AID 720497; Potency, µM (top dose mostly 57.1 µM), actives largely listed as inhibitors; WRN helicase DNA unwinding, fluorescence kinetic; 63% of 610 active; further: nearly all actives have a fitted effect of over 65% in size
# TO displacement = binds DNA, flagged in WRN inhibitor counterscreen; shares compounds with WRN helicase inh-1; thiazole orange DNA binding displacement, fluorescence; 10% of 610 active; Potency, µM (doses to about 57.1 µM), hits mostly inhibitors;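 further: drop in dye fluorescence marks compound binding to DNA; nearly all actives have a fitted effect of over 60% in size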
# BLM helicase inh = counter-screen for WRN helicase inhibitors: human BLM helicase inhibition. Potency, µM (series often up to 57.1 µM), usual class: inhibitors. Recombinant BLM helicase DNA unwinding, red fluorescence. 60% of 610 active. AID 720503. shares compounds with WRN helicase inh-1; further: nearly all actives have a fitted effect of over 60% in size
# A number is an active result; n = inactive; u = inconclusive; x = no result given; ! = a repeat was not active; [ ] = remark or other dose. Compounds with a hit are over-represented: about 2.4% of the library has one in this group of screens. The call rests on the fitted dose curve; in most records, active means well fitted curve in the direction sought with a large enough effect; inconclusive means small, poorly fitted or top-dose-only effect, or another doubt; inactive means no such curve, though single readings can be large; an effect the other way counts as inactive or inconclusive.
SMILES,Pol eta inh-1,POLI inh,POLB inh,Pol kappa inh-1,WRN helicase inh-1,FEN1 inh-1,PGK validate,POLI cherry-pick,Pol eta inh-2,FEN1 inh-2,WRN helicase inh-2,TO displacement,BLM helicase inh,others
Cc1ccc(NN2C(=O)C=C(c3ccccc3)C2=O)cc1,n,u,n,n,u,n,x,x,x,x,n,n,n,
NC[C@H](O)c1ccc(O)c(O)c1,n,4µM!,n,0.71µM!,n[11.6 µM],n,x,1.5,1.9,34,x,x,x,
O=C1CC(c2ccco2)CC(O)=C1C=Nc1cc(Cl)ccc1Cl (configuration not stated),u,22µM,40µM,u,u,n,x,67,60,x,x,x,x,Pol kappa inh-2=75
CCOC(=O)c1cnc2nc(NCc3ccc(OCC)cc3)[nH]n2c1=O,n,n,n,n,x,n,x,x,x,x,x,x,x,
COc1cc(NS(=O)(=O)c2ccc(NC(=S)NC(=O)/C=C/c3ccco3)cc2)ncn1,2.2µM,u,18µM,7.1µM,14µM,13µM,4.6µM,17,4.3,60,15µM,n,15µM,
CCN(CC)CCCNc1nc2cc(OC)c(OC)cc2c2nc(-c3ccccc3)nn12,u,7.9µM,11µM,u,35µM,13µM,x,38,x,6.7,17µM,n,n,
O=C1NC(=Nc2ccccc2Cl)S/C1=C\c1cc([N+](=O)[O-])ccc1O,79µM,35µM,u,u,n,u,x,x,x,u,x,x,x,Pol kappa inh-2=u
CCOC(=O)CC[C@H](NC(=O)Cn1cc(C)c(=O)[nH]c1=O)C(=O)OCC,n,n,x,n,n,n,x,x,x,x,x,x,x,
COc1cc(/C=N/N2C(=O)CSC2=S)cc(Br)c1O,25µM,u,35µM,40µM,50µM,79µM,x,u,67,43,x,x,x,Pol kappa inh-2=38
CCc1c(C)nc2nncn2c1Nc1ccc(C(C)C)cc1,n,n,n,n,x,n,x,x,x,x,x,x,x,
CCc1cc(=O)oc2cc(C)c(CN3CCCC3)c(O)c12,22µM,3.2µM,7.9µM,8.9µM,32µM,25µM,x,u,30,x,15µM,24µM,3.8µM,Pol kappa inh-2=24
O=C(N/N=C/c1ccc(-c2ccc(Cl)c(C(=O)O)c2)o1)c1cc2c(ccc3ccccc32)o1,11.2µM,17.8µM,u,31.6µM,20µM,39.8µM,x,75.2,19,21.3,x,x,x,
Cc1cc2c(NC(=O)Nc3ccccc3)cccc2nn1,n,n,n,n,n,n,x,x,x,x,x,x,x,
CC(=O)N[C@H](Cc1c[nH]c2ccccc12)C(N)=O,x,x,x,n,x,x,x,x,x,x,x,x,x,
CC(=O)Nc1nnc(SCc2cc(=O)c(OC(=O)c3ccccc3)co2)s1,n,n,n,n,n,n,x,x,x,x,x,x,x,
Cc1c(Cl)cccc1-c1ccc(/C=N/n2cnnc2)o1,n,n,n,n,n,n,x,x,x,x,x,x,x,
O=C(N/N=C/c1cc(Br)c(O)c(Br)c1O)c1ccc2c(c1)OCCO2,u,u,39.8µM,n,n[11.6 µM],n,x,x,u,x,x,x,x,Pol kappa inh-2=33.6
Cc1cc2c(cc1Cl)N(C(=O)Nc1ccnc3ccccc13)CC2,n,u,n,n,x,u,x,x,x,x,x,x,x,
COc1ccc(-n2nc3c(N4CCC(C(=O)NCc5cccc(C)c5)CC4)nnc(C)c3c2C)cc1,n,u,u,n,n,n,x,x,x,x,x,x,x,
Cc1c(C(=O)N2CCN(C)CC2)oc2ccc(Br)cc12,n,n,n,n,n,n,x,x,x,x,x,x,x,
CCOc1ccc(-c2nc(SCC(=O)Nc3ccc(C)c(C)c3)n3[nH]c(=O)cc3n2)cc1,50µM,u,3.2µM,n,x,u,16µM,27,85,x,15µM,n,3µM,
COc1ccc(NS(=O)(=O)c2ccc3c(c2)[C@H]2C=CC[C@H]2[C@@H](c2ccc(C(=O)O)cc2)N3)cc1,2.8µM,u,20µM,10µM,40µM,20µM,18µM,24,9.5,38,22µM,n,27µM,Pol kappa inh-2=2.4
O=c1cc2oc3cc(O)c(O)cc3c(-c3ccccc3[N+](=O)[O-])c-2cc1O,0.79µM,u,0.32µM,0.79µM,0.75µM,u,0.29µM,0.75,2.1,u,0.38µM,u,0.22µM,
O=C(O)c1[nH]c2ccccc2c1C(c1cc(Cl)cc([N+](=O)[O-])c1O)c1c(C(=O)O)[nH]c2ccccc12,20µM,18µM,35µM,50µM,45µM,79µM,x,75,27,x,22µM,n,u,
Oc1ccc(CNc2cccnc2)c2cccnc12,x,x,x,x,x,x,x,u,x,37.9,x,x,x,
O=C(NCc1cccs1)c1ccc2sc(COCCO)nc2c1,x,x,x,x,n,x,x,x,x,x,x,x,x,
Cn1cnnc1SCC(=O)Nc1sc2c(c1C(N)=O)CCC2,22µM,u,14µM,u,13µM,32µM,x,67,43,u,x,x,x,
O=C(O)COc1ccc(/C=N/n2c(COc3ccccc3)nc3ccccc3c2=O)cc1,n,n,n,n,n,n,x,x,x,x,x,x,x,
O=C(O)c1ccc(-n2cccc2/C=C2/NC(=O)N(c3ccccc3)C2=O)cc1,2.8µM,3.2µM,u,22µM,35µM,u,5.8µM,3.4,5.4,x,15µM,n,7.6µM,
